Source: PubChem BioAssay (National Center for Advancing Translational Sciences (NCATS))
In the library only some 4.4% were active in any assay of this set; here they are far more common.
USP1-UAF1 inh = USP1/UAF1 (human) deubiquitinase inhibition; Potency, µM (doses to about 57.1 µM), hits mostly inhibitors; recombinant USP1/UAF1, Ub-Rhodamine cleavage fluorescence; O94782; 390,000 tested, 0.23% active; active = well fitted inhibition curve with a large enough effect; inconclusive = small, poorly fitted or top-dose-only effect; inactive = no such curve, though single readings can be large or run the other way; note: nearly all actives have a fitted effect of over 60% in size
Target sequence (O94782 whole entry, looked up): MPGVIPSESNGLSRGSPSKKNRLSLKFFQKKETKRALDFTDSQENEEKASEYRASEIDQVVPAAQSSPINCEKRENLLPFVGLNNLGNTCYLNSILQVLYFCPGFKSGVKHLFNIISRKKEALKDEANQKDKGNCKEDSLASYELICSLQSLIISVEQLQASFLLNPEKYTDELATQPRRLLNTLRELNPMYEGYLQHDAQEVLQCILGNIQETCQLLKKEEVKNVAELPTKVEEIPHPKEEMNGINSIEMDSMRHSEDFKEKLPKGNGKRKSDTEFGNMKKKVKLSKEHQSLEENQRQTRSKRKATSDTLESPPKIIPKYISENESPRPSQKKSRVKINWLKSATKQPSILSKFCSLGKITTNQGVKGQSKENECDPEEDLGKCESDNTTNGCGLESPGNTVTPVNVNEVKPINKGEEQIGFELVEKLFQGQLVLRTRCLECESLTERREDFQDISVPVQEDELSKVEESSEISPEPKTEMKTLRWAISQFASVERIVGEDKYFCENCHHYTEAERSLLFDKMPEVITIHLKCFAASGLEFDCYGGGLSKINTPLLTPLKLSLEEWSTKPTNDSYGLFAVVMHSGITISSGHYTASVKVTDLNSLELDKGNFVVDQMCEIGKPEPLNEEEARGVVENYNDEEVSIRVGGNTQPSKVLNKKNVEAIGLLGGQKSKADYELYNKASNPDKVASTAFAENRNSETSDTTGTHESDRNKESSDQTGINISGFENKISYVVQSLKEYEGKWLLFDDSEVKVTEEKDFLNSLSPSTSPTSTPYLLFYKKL
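High-throughput fluorogenic screen: 1nM USP1/UAF1 complex, Ub-Rho substrate 150nM final, 50mM HEPES pH 7.8 with 0.5mM EDTA, 0.1 mg/ml BSA, 1mM TCEP and 0.01% Tween-20.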
TRHR agonist = activates the human TRH receptor | P34981 | TRHR cells, calcium flux fluo-8, FDSS agonist mode | activation, % at 2 µM | 360,000 tested, 0.18% active
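Fluo-8-loaded TRHR cells; 10 s baseline, compound added, kinetic Ca2+ fluorescence read 1/s, agonist mode.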
D1 potentiator = human D1 dopamine receptor positive modulation. P21728. HEK293 TREx D1 cells, calcium flux, dopamine EC20 potentiation. potentiation, % at 10 µM. 360,000 tested, 0.036% active; in the data active = potentiation above about 30%
TRHR PAM = allosteric enhancers of human TRH receptor; P34981; TRHR cells, fluo-8 calcium fluorescence, EC20 TRH enhancement; enhancement, % at 2 µM; 360,000 tested, 0.66% active; in the data active = enhancement above about 30%
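TRHR-expressing cells loaded with fluo-8 calcium dye were read kinetically (ex 480/em 530) during compound addition, then stimulated with an EC20 of TRH (10 nM final). Enhancement of the Gq-mediated intracellular calcium response was scored.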
D1 antag = human D1 dopamine receptor antagonism; P21728; HEK293 TREx D1 cells, calcium flux, dopamine EC80; active compounds read low; activity change, negative = inhibition, % at 10 µM; 360,000 tested, 3.2% active; in the data active = activity change below about -30%
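Allosteric or orthosteric antagonism assessed as attenuation of the calcium response to EC80 dopamine, added 180 s after compound, in induced HEK293 Trex D1 cells loaded with no-wash calcium dye.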
D1 ag = human D1 receptor agonism. P21728. HEK293 T-REx D1 cells, calcium flux, agonist mode. activation, % at 2 µM. 360,000 tested, 1% active
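Inducible HEK293 T-REx D1 cells, force-coupled to calcium signalling, were plated at 4000 cells/well with tetracycline and held overnight at 30 C. After no-wash calcium dye loading, compound-evoked calcium rise over 180 s flagged agonists.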
A number is an active result; n = inactive; u = inconclusive; x = no result shown; ! = not active in a repeat. Cut-off read from the data, not from the text of the source, unless noted: active = activation above about 30%; inactive = the rest.

SMILES	USP1-UAF1 inh	TRHR agonist	D1 potentiator	TRHR PAM	D1 antag	D1 ag
O=C(NCCCN=C1NS(=O)(=O)c2ccccc21)c1ccc(S(=O)(=O)N2CCCCC2)cc1	n	n	n	n	-35.1	n
Cc1ccc(C(=O)NC2CCN(CCCC(=O)c3ccc(F)cc3)CC2)cc1	n	n	n	n	-38	n
Fc1cccc(CSc2ncnc3c2oc2ccccc23)c1	n	n	n	n	-93	n
COc1cccc(CNC(=O)CCCn2nc(C)c3sc4ccccc4c3c2=O)c1	n	n	n	n	n	n
Cc1cc(SC(C)C(=O)Nc2c(C)n(C)n(-c3ccccc3)c2=O)nc2ccccc12 (configuration not stated)	n	n	n	n	-32	n
O=C(Nc1cccc(-n2cnnn2)c1)c1cc2ccccc2o1	n	n	n	n	n	n
Cn1cnc(C(=O)N2CCN(c3ccccc3)CC2)c1C(=O)N1CCN(c2ccccc2)CC1	n	n	n	n	-39	n
N#Cc1ccc(C[C@@H](NS(=O)(=O)c2ccc(C(=O)O)cc2)C(=O)O)cc1	x	n	n	n	-35.1	n
O=C(NCCCN1CCN(c2ccc(F)cc2)CC1)C1COc2ccccc2C1 (configuration not stated)	n	n	n	n	n	n
OCCNC(=S)NCCc1ccccc1	n	n	n	n	n	n
CC(C)(C)OC(=O)Cc1nnc(-c2nc3ccccc3[nH]2)s1	x	n	n	n	n	n
COc1cc(CC(=O)OCC(=O)N2CC(=O)Nc3ccccc32)cc(OC)c1OC	n	n	n	n	-33	n
COc1cc(OC)c(N(C)C(=O)CSc2c3c(nc4ccc(Cl)cc24)CCCC3)cc1Cl	n	n	n	n	n	n
CC1CCCN(S(=O)(=O)c2ccc3c(c2)CCN3C(=O)CCC(=O)O)C1 (configuration not stated)	n	n	n	n	n	n
Cc1ccc(NC(=O)/C(C#N)=C/c2cc(C)n(-c3ccc(Br)cc3)c2C)cc1C	n	n	n	n	n	n
O=C(CCN1CCCCCC1)c1ccccc1	n	n	n	n	n	n
CC(=O)c1c(C)[nH]c(C(=O)Nc2cccc3ccccc23)c1C	n	n	n	n	-33	n
CN(C(=O)c1oc(=O)c2ccccc2c1-c1ccccc1)c1cccc(Cl)c1	n	n	n	n	n	n
COc1ccc(C(=O)NNC(=O)C(NC(=O)c2cc(OC)cc(OC)c2)C(C)C)cc1 (configuration not stated)	n	n	n	n	-39	n
Cc1ccc(Cc2nc3ccccc3nc2SCC(=O)NCc2ccccc2Cl)cc1	n	n	n	n	n	n
Cc1ccc(-c2nc(C)c(CCNS(=O)(=O)c3ccccc3F)s2)cc1	n	n	n	n	n	n
Cc1c(NS(=O)(=O)c2cccc3nsnc23)c(=O)n(-c2ccccc2)n1C	n	n	n	n	-90	n
CCOC(=O)C(NC(=O)CC(C)C)(Nc1sc(C)c(CC)c1C#N)C(F)(F)F (configuration not stated)	n	n	n	n	-83	n
CCc1ccc(NC(=O)Nc2ccccc2OCc2cc(=O)n3ccccc3n2)cc1	n	n	n	n	n	n
O=C(Nc1ccc2c(c1)OCO2)N1CCN(c2ccccc2Cl)CC1	n	n	n	n	n	n
SMILES	USP1-UAF1 inh	TRHR agonist	D1 potentiator	TRHR PAM	D1 antag	D1 ag
CCOC(=O)C1=C(CN2CCCCC2)NC(=O)NC1c1ccc(C)cc1 (configuration not stated)	n	n	n	n	n	n
Cc1cn2c(=O)cc(COC(=O)c3ccc(NC(=O)COc4ccc(C)c(C)c4)cc3)nc2s1	n	n	n	n	-35.8	n
CC1CCN(C(=O)c2ccc(COc3ccccc3Cl)o2)CC1	n	n	n	n	-36	n
COc1ccc(NC(=O)CSCc2cc(=O)c3cc(Cl)ccc3[nH]2)cc1	u	n	n	n	n	n
Cc1ccc(S(=O)(=O)N2CCOCC2)cc1NC(=O)CN1C(=O)NC2(CCCC2)C1=O	n	x	x	x	x	x
Cc1cccc(N2CCN(C(=O)/C=C/c3cccs3)CC2)c1C	n	n	n	n	-41.5	n
NC(=O)CC(NC(=O)c1ccccc1)c1ccc(NCC2CC2)c([N+](=O)[O-])c1 (configuration not stated)	u	n	n	n	-44	n
Cc1cc2oc3c(c(=O)c2cc1C)C(c1ccc(F)cc1)N(CCCN1CCOCC1)C3=O (configuration not stated)	n	n	n	37	n	n
COC(=O)c1ccccc1NC1=C/C(=N\S(=O)(=O)c2cccs2)c2ccccc2C1=O	4µM	n	n	n	n	n
CCn1c(C)nc2cc(C(=O)n3cc(C(=O)c4cc(F)ccc4O)cn3)ccc21	x	n	n	30	n	n
CCn1c(-c2c(Cl)c(C)nn2C)n[nH]c1=S	n	n	n	n	n	39
CCN(C(=O)CN(C)S(=O)(=O)c1ccc2c(c1)n(C)c(=O)c(=O)n2C)c1cccc(C)c1	n	n	n	n	n	n
O=C(NCCCN1CCN(c2ccccc2)CC1)c1ccc2nc(Cc3ccccc3)oc2c1	n	n	n	n	-60	32
Cc1ccc(CCNC(=O)C2CCCN(S(=O)(=O)c3ccc4c(c3)oc(=O)n4C)C2)cc1 (configuration not stated)	n	n	n	n	n	n
COc1ccccc1/C=C/C=N/n1c(-c2n[nH]c3c2CCC3)n[nH]c1=S	n	n	n	n	n	n
S=C(NCc1ccccc1)NCc1cccc(Cl)c1	n	n	n	n	n	n
O=C1CCCC(NCCCCCCNC2=C([N+](=O)[O-])C(=O)CCC2)=C1[N+](=O)[O-]	n	n	n	n	-92	n
COc1cc(Br)c(C(=O)c2nccc3cc(OC)c(OC)cc23)cc1OC	10µM	n	n	n	-31.3	n
O=C(CNC(=O)c1ccco1)OCc1c(F)cccc1Cl	n	n	n	n	n	n
Cc1ccc(SCCCCN2CCNCC2)cc1	n	n	n	n	n	n
CCN(CC(=O)Nc1c(F)cccc1F)C(=O)Cc1c(C)nc2ccccc2c1C	n	n	n	n	-48.7	n
COC(=O)c1ccccc1NC1=C/C(=N\S(=O)(=O)c2ccc(C(=O)O)cc2)c2ccccc2C1=O	13µM	n	x	n	n	n
CN(C)c1ccc(CNC(=O)CCn2c(=O)c3cccn3c3ccc(F)cc32)cc1	n	n	n	n	-30	n
COc1cc(-c2noc(-c3ccc(NC4CCCC4)c([N+](=O)[O-])c3)n2)cc(OC)c1OC	n	n	n	n	-30	n
CCN1CCN(C(=O)Cn2c(-c3cccs3)cc3cc(Cl)ccc32)CC1	n	n	n	n	n	n
COc1ccc(N2CCN(C(=O)Cc3coc4ccc(C)cc34)CC2)cc1	n	n	n	n	-68	n
O=C(CSc1nc2ccsc2c(=O)n1Cc1ccccc1F)NCc1ccccc1Cl	u	n	n	n	n	n
